Mcl1 Bid PPI: Mcl-1/Bid binding inhibitors, primary screen, biochemical, TR-FRET, 1536-well. 0.97% of 220,000 active. TR-FRET Mcl-1/Bid-Dy647 peptide binding. Induced myeloid leukemia cell differentiation protein Mcl-1 (Homo sapiens), Q07820. inhibition, % at 21.7 µM;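 active means compounds that cut the binding signal by more than half at the single screening dose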;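 further: His-tagged Mcl-1 with europium anti-His antibody binding Bid BH3 peptide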
Target sequence (Q07820 whole entry, looked up): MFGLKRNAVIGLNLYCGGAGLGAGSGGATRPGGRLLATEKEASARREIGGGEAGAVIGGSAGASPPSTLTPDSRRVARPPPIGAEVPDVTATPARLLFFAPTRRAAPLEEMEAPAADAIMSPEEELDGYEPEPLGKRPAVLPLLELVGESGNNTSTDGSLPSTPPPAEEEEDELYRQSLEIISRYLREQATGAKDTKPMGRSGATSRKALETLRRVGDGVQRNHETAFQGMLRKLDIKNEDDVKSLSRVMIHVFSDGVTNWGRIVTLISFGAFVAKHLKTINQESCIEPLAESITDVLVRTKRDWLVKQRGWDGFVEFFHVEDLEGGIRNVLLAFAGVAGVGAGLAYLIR
Mcl-1 Bim block: inhibitors of Bim peptide binding to Mcl-1, primary screen, biochemical, bead-based flow cytometry, multiplex; Induced myeloid leukemia cell differentiation protein Mcl-1 (Homo sapiens), Q07820; inhibition, % at 10 µM; 0.1% of 190,000 active; Bim peptide-Mcl-1 binding; in the data active means inhibition above about 40%
Pf gamet viab: late stage P. falciparum gametocyte viability inhibitors, primary screen, ATP luminescence, HTS | P. falciparum stage V gametocytes, 24 h | inhibition, % at 10.9 µM | 0.065% of 150,000 active | AID 743093, 2013;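 active means inhibition above the mean plus 3 SD of compounds within the control limits, set per campaign, cut at about 38% in these data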
Mcl1 Noxa PPI: Mcl-1/Noxa binding inhibitors, primary screen, biochemical, TR-FRET, 1536-well. AID 1022, 2008. Induced myeloid leukemia cell differentiation protein Mcl-1 (Homo sapiens), Q07820. inhibition, % at 21.7 µM. TR-FRET Mcl-1/Noxa peptide binding, 2 h. 1.5% of 220,000 active;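 active means compounds that cut the protein-peptide binding signal by more than 50% relative to plate controls in a single-dose test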;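 further: His-tagged Mcl-1 with rhodamine Noxa BH3 peptide and terbium anti-His antibody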
Hck-Nef inh: inhibitors of Nef-activated human Hck kinase, primary screen, biochemical, Z-Lyte FRET, 384-well, Hck-YEEI | 0.68% of 220,000 active | Recombinant Hck-YEEI plus Nef, Z-Lyte FRET kinase assay | inhibition, % at 20 µM;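 active means Hck-Nef kinase inhibition above about 50%, limit read from the data; inactive means inhibition below that limit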
14-3-3 Bad inh: inhibitors of 14-3-3 zeta/Bad binding, primary screen, biochemical, TR-FRET, bovine 14-3-3 zeta. 14-3-3 protein zeta/delta (Bos taurus), P63103. TR-FRET 14-3-3zeta/Dy647-pBad peptide displacement, 1 h. inhibition, % at 21.7 µM. 0.71% of 220,000 active;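 active means inhibition above about 70%, limit read from the data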
Hck-Nef confirm: retest of Hck:Nef kinase inhibitor hits, confirmation, biochemical, Z-Lyte FRET, 384-well, p-Tyr peptide counterscreen; 28% of 1,300 active; calls only at 10 µM; shares compounds with Hck-Nef inh; Recombinant Hck-YEEI:Nef, Z-Lyte FRET kinase assay;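 active means average inhibition of at least 50%, with Z-scores no higher than 3 in both the phospho-tyrosine peptide and fluorescence counterscreens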
A number is an active result; - = inactive; . = no result given; + = active, no number; [ ] = another dose, or the depositor's remark. Hits are enriched below; roughly 2.9% of the tested compounds scored in any of these assays.

SMILES | Mcl1 Bid PPI | Mcl-1 Bim block | Pf gamet viab | Mcl1 Noxa PPI | Hck-Nef inh | 14-3-3 Bad inh | Hck-Nef confirm
O=[N+]([O-])c1ccc(N2CCCCCC2)c2ncccc12 | - | - | - | - | - | - | .
COCCNC(=O)c1c(N)n(Cc2ccco2)c2nc3ccccc3nc12 | - | - | . | - | - | - | .
CCCCn1c(N)c(C(=O)NCCN2CCOCC2)c2nc3ccccc3nc21 | - | - | - | - | - | - | .
Nc1c(C(=O)NCCc2ccccc2)c2nc3ccccc3nc2n1CCN1CCOCC1 | 77 | - | . | - | 53 | 76[fluorescence artefact?] | -
COP(=O)(OC)/C(C=O)=N/Nc1ccc([N+](=O)[O-])cc1 | - | - | - | - | - | - | .
O=C1NC(=O)C(=Cc2ccc(-c3ccccc3[N+](=O)[O-])o2)C(=O)N1 | - | . | - | - | 76 | - | +
COC1C(OC(=O)c2ccc(C)[nH]2)C(O)C(Oc2ccc3c(O)c(NC(=O)c4ccc(O)c(CC=C(C)C)c4)c(=O)oc3c2Cl)OC1(C)C (stereo not drawn) | - | . | . | - | 55 | - | -
CCOC(=O)c1cc(C)sc1/N=C/C1C(=O)NC(=S)NC1=O | - | - | - | - | - | - | .
Nc1c(C(=O)NCCN2CCOCC2)c2nc3ccccc3nc2n1Cc1ccccc1 | - | . | - | - | 95 | - | .
CC(C)CCNC(=O)c1c(N)n(CC2CCCO2)c2nc3ccccc3nc12 (stereo not drawn) | - | - | - | - | 58 | - | -
Nc1c(C(=O)NCCN2CCOCC2)c2nc3ccccc3nc2n1Cc1ccco1 | - | - | . | 76 | 58 | - | -
O=C1NC(=O)C(=Cc2coc3ccccc3c2=O)C(=O)N1 | - | - | . | - | 97 | - | +

Screening results as filed in PubChem BioAssay.
